Screening data from PubChem.
Cycloheximide cs = Cycloheximide Counterscreen for Small Molecule Inhibitors of Shiga Toxin; cell reporter, cycloheximide protein synthesis inhibition counterscreen; actives 12% (n = 300,000); max response, %; in the data active = max response mostly above about 13%, no sharp cut-off; inactive = mostly below about 14%; note: read at 38.3 µM for the half of the compounds with a filed dose; 0% is about no effect
Shiga toxin inh = A qHTS for Small Molecule Inhibitors of Shiga Toxin | Vero cells, Shiga toxin protein synthesis inhibition reporter | inhibition, % at 38.7 µM | actives 9.2% (n = 290,000); in the data active = inhibition mostly above about 28%, no sharp cut-off; inactive = mostly below about 43%; note: 0% is about no effect
Pf growth 96h = Primary qHTS for delayed death inhibitors of the malarial parasite plastid, 96 hour incubation; P. falciparum luciferase reporter growth, 96 h; Potency, µM (top dose mostly 28.7 µM), without a hit: top-dose activity change, negative = inhibition, usual class: inhibitors; actives 6.9% (n = 320,000); note: potency is the fitted concentration of half-maximal effect; % is set by controls: 0 for no effect and ±100 for the full control effect
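Compounds incubated with erythrocytes infected by luciferase-expressing P. falciparum (2% hematocrit, 0.05% parasitemia final) for 96 hours, 37 C in 5% CO2. Growth inhibition scored as decreased luciferase luminescence.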
Pf growth 48h = Primary qHTS for delayed death inhibitors of the malarial parasite plastid, 48 hour incubation; P. falciparum luciferase growth in erythrocytes, 48 h; Potency, µM (highest dose often 28.7 µM), for inactives: at the top dose activity change, negative = inhibition, actives largely listed as inhibitors; actives 5.9% (n = 310,000); AID 504832, 2011; note: potency is the fitted concentration of half-maximal effect; % is set by controls: 0 for no effect and ±100 for the full control effect
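Growth was read as firefly luciferase luminescence after a 48 h, 37 C, 5% CO2 exposure of compounds to reporter-bearing P. falciparum cultures (0.1% parasitemia, 2% hematocrit final) in Albumax-supplemented RPMI 1640.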
NS1 inh = qHTS Assay for Inhibitors of Influenza NS1 Protein Function; actives 0.4% (n = 270,000); Potency, µM (top dose mostly 46.1 µM), inactives show top-dose activity, positive = more growth; AID 2326, 2010; calls by dose curve; note: potency is the fitted concentration of half-maximal effect; actives are rising curves; nearly all actives have a fitted effect of over 50% in size
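In this qHTS, NS1 from influenza A is expressed in budding yeast, where it slows growth. Cells are switched from glucose to 2% galactose medium (pH 6.0, -URA), treated with compound, and growth recovery is read at OD600.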
Numbers without * were called inactive; i = inactive; ? = inconclusive; / = no result given; + = active, no number; [ ] = remark or other dose. An excerpt weighted towards active compounds, which were near 21% of everything screened. Unless noted, calls come from the whole dose curve; as a rule, active = well fitted inhibition curve with a large enough effect; inconclusive = small, poorly fitted or top-dose-only effect, or another doubt; inactive = no such curve, though single readings can be large or run the other way.

SMILES	Cycloheximide cs	Shiga toxin inh	Pf growth 96h	Pf growth 48h	NS1 inh
CC(=O)Nc1ccc(SC[C@H](CC(C)C)N2CCN(CCc3ccccc3)CCC2=O)cc1	-1	-5	7.4µM*	9.3µM*	-3%
CCOc1ccccc1NC(=O)Nc1ccc(CC#N)cc1	17*	28	15%	7%	-11%
Cc1cc(C)c(NC(=O)CN2C(=O)CC(C)S(=O)(=O)c3ccccc32)c(C)c1 (stereo unspecified)	13	-7	51%	-10%	13%
Nc1c(-c2ccccc2)cnn1-c1cccc(Cl)c1	51*	82*	381%	217%	-10%
CC(=O)Nc1ccc(OC(=O)Cc2ccc(Cl)cc2)cc1	-2	-12	18%	-5%	6%
COc1ccc(CN2CCC(N3CCC(C(=O)N4CCOCC4)CC3)CC2)c(F)c1	-1	12	10µM*	11%	5%
Cc1ccc(/C=C2/C(=O)N=C(N)N2C)s1	1	10	-6%	5%	7%
CC(=O)c1ccc(N2CCN(C(=O)c3cc(-c4ccncc4)nc4ccc(Br)cc34)CC2)cc1	0	-9	-15%	13µM*	5%
CCOc1ccc(NC(=O)CN2C(=O)CSC(C)C2=O)cc1 (stereo unspecified)	41*	113*	32%	3%	/
Cc1ccc(C(=O)O)cc1S(=O)(=O)N1CCOCC1	-1	-15	8.3µM*	2%	-10%
Cc1cccc(-n2ncc3c(NCCCO)ncnc32)c1	38*	42	225%	/	-3%
Cc1ncc([N+](=O)[O-])n1CCOC(=O)NC(NCc1cccnc1)C(Cl)(Cl)Cl (stereo unspecified)	-5	-8	?	?	7%
Oc1ccc(Cl)cc1C1=NNC(c2cccs2)C1 (stereo unspecified)	43*	141*	12µM*	3.3µM*	-71%
O=C(c1ccccc1-c1nc2ccccc2[nH]1)N1CCCCC1	1	2	246%	-4%	-5%
COc1ccccc1CNC(=O)C(C)c1ccc([N+](=O)[O-])cc1 (stereo unspecified)	-1	7	12%[5.75 µM]	?	2%
CC1=C(C(=O)NC(C)c2ccc3c(c2)OCCO3)C2(CCC(C)CC2)OC1=O (stereo unspecified)	-3	-4	10µM*	?	-12%
CCCC(=O)C1=C(O)C(C(=O)OC)C(C)(C)CC1=Nc1ccc(N)cc1 (stereo unspecified)	-1	16	?	?	-1%
COC(=O)C1=C[C@@H](C(=O)OC)C2C3=C(C(=O)[C@@]2(C)NC(=O)c2ccccc2)[C@H](c2ccccc2)[C@@H]2C(=O)N(c4ccccc4)C(=O)[C@@H]2[C@@H]3C1 (stereo partly specified)	1	-10	/	/	/
Cc1cc(NC(=O)c2cccs2)ncc1NC(=O)c1cccc(F)c1	42*	66*	5.2µM*	62%	-9%
Cc1nnc(NCCc2ccccc2)n(N)c1=O	-3	9	?	35%	6%
CCCNC(=O)NC(=O)CSc1nncs1	6	-7	2%	15%	/
Cc1cc(C)nc(N(C#N)Cc2ccc(Cl)cc2)n1	-3	43	13µM*	14%	1%
CN(C(=O)COC(=O)c1ccc[nH]c1=O)C1CCCCC1	-1	-9	14%	15%	/
Cc1ccc(S(=O)(=O)Nc2nc3c(s2)C(=O)CC(C)(C)C3)cc1	9	-15	?	9%	4%
CCN(CC)CC(=O)N1CCCC(N2CCN(c3cccc(C(F)(F)F)c3)CC2)C1 (stereo unspecified)	6	9	9.3µM*	2%	7%
SMILES	Cycloheximide cs	Shiga toxin inh	Pf growth 96h	Pf growth 48h	NS1 inh
COc1cccc(C2CC(c3c(Cl)cccc3Cl)n3nc(N)nc3N2)c1 (stereo unspecified)	-2	-8	13µM*	?	-2%
CCCCCCC(C)OC(=O)Nc1cccc2ccccc12 (stereo unspecified)	-1	18	-8%	76%	-9%
CC(C)NC(=S)N/N=C/c1cccnc1	-3	-14	?	8%	3%
CCOc1ccc(-n2c(-c3ccc(Br)cc3)c[n+]3c2CCCCC3)cc1	-5	-4	?	5.2µM*	/
CCOc1ccc2nc(NS(=O)(=O)Cc3ccccc3)sc2c1	20*	10	23%	/	-13%
COC(=O)c1ccc(Oc2cc(C)nc(NCc3ccccc3)n2)cc1	-5	-8	10µM*	?	-8%
COc1ccc(CN(C)C(=O)Cc2ccc(OC)c(S(=O)(=O)N3CCOCC3)c2)cc1OC	/	/	?	-17%	/
O=C1C(=O)c2c(C(=O)c3ccccc3)coc2-c2ccccc21	11	-19	?	/	-40%
COc1ccc(/C=N/NC(=S)NC2CCS(=O)(=O)C2)cc1 (stereo unspecified)	4	-2	?	3%	12%
COC(=O)C1=C(N)Oc2cc(C)[nH]c(=O)c2C1c1cc(OC)c(OC)c(OC)c1 (stereo unspecified)	-4	-5	-9%	10µM*	8%
COc1cc(/C=N/NC(=O)c2cccc([N+](=O)[O-])c2)cc(OC)c1O	-2	26	-2%	4%	/
CCOn1c(=O)c(-c2ccccc2)[n+]([O-])c2ccccc21	-2	-2	5%	/	0%
CCCn1c(C)cc(C(=O)CN2C(=O)c3cccc(N)c3C2=O)c1C	17*	14	/	59%	3%
CCOC(=O)c1c(NC(=O)C[n+]2ccc(Cc3ccccc3)cc2)sc(C)c1C	0	-4	0%	?	/
CCC(=O)Nc1c(-c2ccc3ccccc3c2)nc2ccccn12	38*	50	89%	62%	1%
O=C(CSCc1c(F)cccc1Cl)Nc1ccccc1C(=O)N1CCOCC1	1	-6	0%	7%	-3%
CCCc1nc2ccccc2n1CCc1ccccc1	-4	32	3.7µM*	3.3µM*	-18%
COc1ccc(-c2nc3cccc(C)n3c2NCc2ccco2)cc1OC	16*	-4	10%	10%	-30%
O=C(Nc1ccc([N+](=O)[O-])cn1)c1cc(-c2cccc(Br)c2)nc2ccccc12	-5	-10	-2%	3.7µM*	10%
Cc1cccc2c1OCC/C2=N\NC(=O)COc1ccccc1	60*	133*	69%	82%	1%
CC1CCC2C(=O)N(c3ccc(Cc4ccncc4)cc3)C(=O)C2C1 (stereo unspecified)	0	-12	?	32%	0%
COc1cccc(/C=N/Nc2ccc([N+](=O)[O-])cc2)c1O	33*	76*	5%	34%	-5%
COc1ccc2c(C)nc(Nc3nc(C)c(C)c(=O)[nH]3)nc2c1	48*	25	?	89%	-3%
Cn1c(SCn2nnc3ccccc3c2=O)nc2ccccc2c1=O	0	-2	14%	3%	/
CC1(C)Cc2c(sc(NC(=O)c3ccc(S(=O)(=O)N4CCCCCC4)cc3)c2C#N)C(C)(C)N1	1	-11	-20%	?	16%
Cc1noc(C)c1COc1cccc(C(=O)N(C)Cc2cccs2)c1	/	/	?	15%	/
COc1ccc2cc(-c3ccon3)ccc2c1	32*	107*	125%	-9%[0.00184 µM]	-12%
O=C(OCC(=O)N1CCOCC1)c1ccc(Cl)nc1	-2	-4	40%	11%	1%
COc1ccc(N2CCN(C(=O)Nc3ccccc3C)CC2)cc1	-3	-1	11%	16%	-1%
